Source: PubChem (National Center for Advancing Translational Sciences (NCATS))
Luc counter: Counterscreen for Luciferase (Kinase-Glo TM) Inhibition; Kinase-Glo luciferase, ATP luminescence, 8 min; Luciferin 4-monooxygenase (Photuris pensylvanica), Q27757; AID 1379, 2008; Potency, µM (highest dose often 38.3 µM), for the others: at the highest dose activity change, negative = inhibition, actives largely listed as inhibitors; 200,000 tested, 0.28% active; note: % is set by controls: 0 for no effect and ±100 for the full control effect; nearly all actives have a fitted effect of over 60% in size
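Inhibition of Kinase-Glo luciferase light generation was assessed at 10 uM ATP in pH 7.2 imidazole buffer, with luminescence measured after eight minutes at ambient temperature.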
SMN2 splice up: qHTS Assay for Enhancers of SMN2 Splice Variant Expression | HEK293 SMN2-luciferase splicing reporter, luminescence, 30-36 h | Potency, µM (doses to about 46.1 µM), for the others: top-dose activity change, positive = activation, actives largely listed as activators | 210,000 tested, 2.8% active | AID 1458, 2008; note: % of control where 0% means no effect; nearly all actives have a fitted effect of over 55% in size
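HEK293 cells carry an SMN2 […]–luciferase reporter in which exon 7 inclusion puts luciferase in frame. Cells were plated 10-12 h before compound addition, then incubated 30-36 h at 37C. ONE-Glo luminescence was read; sodium butyrate at 4.5 mM final served as control.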
NPC1 prom act: qHTS Assay for NPC1 Promoter Activators; Huh7 NPC1 promoter luciferase reporter, 24 h; Potency, µM (highest dose often 9.22 µM), for the others: at the top dose activation, most hits filed as activators; 320,000 tested, 2.4% active; note: % of control where 0% means no effect; nearly all actives have a fitted effect of over 60% in size
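Quantitative HTS used a cell-based reporter: Huh7 cells stably bearing the NPC1 promoter upstream of luciferase were treated with compounds for 24 h, and promoter activation was read as luminescence.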
Rab9 prom act: qHTS Assay for Rab9 Promoter Activators | Huh7 Rab9 promoter-luciferase reporter, luminescence, 24 h | Potency, µM (titrated, usually from 9.22 µM), for the others: at the highest dose activation, negative = inhibition, most hits filed as activators | 320,000 tested, 2.8% active | AID 485297, 2010; note: % of control where 0% means no effect; nearly all actives have a fitted effect of over 60% in size
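Cell-based reporter: Huh7 stable for Rab9 promoter-driven luciferase, plated in reduced-serum medium with 10% FBS at 1500 cells/well, compound-treated 24 h at 37 °C, luminescence read after 10 min reagent.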
ELG1 genotoxic: qHTS screen for small molecules that induce genotoxicity in human embryonic kidney (HEK293T) cells expressing luciferase-tagged ELG1; HEK293T ELG1-luciferase reporter, luminescence, 16 h; Potency, µM (series often up to 46 µM), for inactives: at the top dose activity change, positive = activation, actives largely listed as activators; 330,000 tested, 1.3% active; note: % of control where 0% means no effect; nearly all actives have a fitted effect of over 60% in size
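Genotoxic stress is detected as increased luminescence from luciferase-tagged ELG1 in HEK293T cells, measured with ONE-Glo after a 16 hr treatment at 37 °C.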
FLuc counter: qHTS profiling assay for firefly luciferase inhibitor/activator using purifed enzyme and Km concentrations of substrates (counterscreen for miR-21 project). Luciferin 4-monooxygenase (Photinus pyralis), P08659. Potency, µM (highest dose often 57.5 µM), for the others: top-dose activity change, negative = inhibition, usual class: inhibitors. purified FLuc, Km substrates, luminescence inhibition. 360,000 tested, 6.9% active;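 note: plate controls were vehicle for no effect and reference inhibitor for full effect; nearly all actives have a fitted effect of over 55% in size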
Target sequence (P08659 whole entry, looked up): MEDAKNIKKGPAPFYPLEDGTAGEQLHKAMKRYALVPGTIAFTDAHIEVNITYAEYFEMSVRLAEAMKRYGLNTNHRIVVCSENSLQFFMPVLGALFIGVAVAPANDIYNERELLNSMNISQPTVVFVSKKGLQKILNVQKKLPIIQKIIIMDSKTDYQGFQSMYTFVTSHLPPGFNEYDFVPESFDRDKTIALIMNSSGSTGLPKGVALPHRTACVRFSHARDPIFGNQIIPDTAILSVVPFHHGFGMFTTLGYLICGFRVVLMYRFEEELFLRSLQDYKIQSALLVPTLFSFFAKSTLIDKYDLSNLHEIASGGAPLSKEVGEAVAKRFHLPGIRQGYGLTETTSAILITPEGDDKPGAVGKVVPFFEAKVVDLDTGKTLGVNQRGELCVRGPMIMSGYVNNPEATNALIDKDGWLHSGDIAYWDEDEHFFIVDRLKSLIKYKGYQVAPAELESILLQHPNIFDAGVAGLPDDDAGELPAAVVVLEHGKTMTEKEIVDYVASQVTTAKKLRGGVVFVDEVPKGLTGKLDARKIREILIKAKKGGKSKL
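Purified P. pyralis luciferase (10nM final) with 10uM D-luciferin and 10uM ATP (Km levels) in 50mM Tris acetate pH 7.5, 10mM Mg acetate, 0.01% Tween-20, 0.05% BSA; qHTS 6-point titration, ~60 µM downward; luminescence read.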
Starred values were filed as active, the others as inactive; ? = inconclusive; nt = not tested or not shown; [ ] = dose if it differs, or a comment. Sampled rows, rich in hits. Any-hit rate of the full collection: about 7.3%. Calls come from the whole dose curve; as a rule, active = well fitted curve in the direction sought with a large enough effect; inconclusive = small, poorly fitted or top-dose-only effect, or another doubt; inactive = no such curve, though single readings can be large; an effect the other way counts as inactive or inconclusive. Potency is the fitted concentration of half-maximal effect.

SMILES | Luc counter | SMN2 splice up | NPC1 prom act | Rab9 prom act | ELG1 genotoxic | FLuc counter
CN(C)c1ccc(NC(=S)NC(=O)/C=C/c2ccc(Cl)cc2)cc1 | 2% | 44% | 16% | 21% | 11% | 4.8µM*
COc1cc(C(C)=O)ccc1COc1ccc(C(=O)OCC(N)=O)cc1OC | 6% | -36% | 0% | -2% | 3% | 12µM*
CC(C)NC(=S)N/N=C/c1ccc2c(c1)OCCO2 | 2% | 9% | 28% | ? | 11% | 6.7µM*
S=C(Nc1ccc(Nc2ccccc2)cc1)Nc1ccccn1 | -3% | -68% | -12% | -6% | ? | ?
CCOC(=O)c1cccc(NC(=O)CCc2c(C)nc3cc(-c4ccc(Cl)cc4)nn3c2C)c1 | nt | -21% | nt | nt | nt | 12µM*
CCC(=O)Nc1cccc(-c2nc3ccc(C)cc3o2)c1 | nt | nt | 2.8µM* | 4.5µM* | ? | 2.4µM*
CC(C)(C)c1ccc(/C=C/C(=O)Nc2nncs2)cc1 | 1% | ? | 0.79µM* | 0.71µM* | 2.6µM* | 0.95µM*
Cc1ccc(-c2nc3cc(Cl)ccc3o2)cc1 | -1% | ? | 17% | 16% | ? | 0.34µM*
CCOC(=O)c1[nH]c(C)c(CCC(=O)N2CCN(c3cc(C)ccc3C)CC2)c1C | nt | nt | nt | nt | nt | -9%
O=C(NNC(=O)c1ccc2ccccc2c1O)c1cccs1 | nt | nt | 12% | 15% | 8% | 27µM*
Fc1ccc(-n2nnc(-c3ccccc3Cl)n2)cc1 | nt | nt | -6% | -4% | -2% | 0%
O=C(N/N=C/c1ccco1)c1ccc2nc[nH]c2c1 | nt | nt | -1% | -4% | 0% | -5%
CC(O)[C@@H](O)[C@H]1CNc2nc(N)[nH]c(=O)c2N1 (stereo partly drawn) | -1% | -10% | nt | nt | nt | nt
COc1cc(NC(=O)C2CCN(S(=O)(=O)c3ccc4c(c3)oc(=O)n4C)CC2)cc(OC)c1 | nt | -16% | nt | nt | nt | -11%
Cc1nc2ccc(NC(=O)c3cccs3)cc2s1 | nt | nt | 3.5µM* | 2.5µM* | ? | 17µM*
COc1ccccc1Nc1nn2c(=O)c3ccc(C(=O)NCCC4=CCCCC4)cc3nc2s1 | nt | nt | nt | nt | nt | 5%
CCOc1ccc(Nc2ncnc3c2nc2n3CCCC2)cc1 | nt | nt | nt | nt | nt | 15µM*
CCOc1c(Nc2ccc(C(C)C)cc2)c(=O)c1=O | nt | nt | -2% | 1% | 1% | 13µM*
COC(=O)c1ccc(NC(=O)CSCc2ccc(C)cc2)cc1 | 1% | -3% | -1% | 9% | -4% | 1%
C[C@H](Cc1ccccc1)Nc1ncnc2c1ncn2[C@@H]1O[C@H](CO)[C@@H](O)[C@H]1O | nt | 10% | -2% | 13% | 13µM* | -3%
COc1ccccc1N1CCN(C(=O)COc2ccc(C)cc2Br)CC1 | -2% | 1% | 2% | -1% | 2% | -2%
COc1ccc2cc(CCNC(=O)c3cccs3)c(=O)[nH]c2c1 | 2% | 6.3µM* | 2.8µM* | 2µM* | ? | 11µM*
O=c1c2c3c(sc2ncn1/N=C/c1ccccc1)CCCC3 | -1% | 20µM* | 25% | 22% | ? | 11µM*
CCOc1ccc(OCc2ccc(C(=O)NC(C)C)o2)cc1 | nt | nt | ? | 26% | 4% | -18%
CC1(C)N([O-])c2cc([N+](=O)[O-])ccc2[N+]1=O | nt | nt | 0% | -24% | -1% | 11µM*
SMILES | Luc counter | SMN2 splice up | NPC1 prom act | Rab9 prom act | ELG1 genotoxic | FLuc counter
CCc1ccc(NC(=O)Cn2c(=O)n(CCCCC(=O)NCCc3ccc(Cl)cc3)c(=O)c3ccccc32)cc1 | nt | 8% | nt | nt | nt | 0%
O=C(NCc1ccccn1)c1cc(-c2ccc(Br)cc2)nc2ccccc12 | -1% | 18% | -2% | -5% | -15% | ?
COC(=O)c1sc(NC(=O)COc2ccccc2C)nc1C | -3% | 5% | 11% | ? | ? | ?
Cc1ccc(C)c(NC(=O)CN2C(=O)CCc3cc(S(=O)(=O)N4CCCCC4)ccc32)c1 | nt | nt | nt | nt | nt | 2%
Oc1ccc(-c2csc(-c3ccccc3)n2)cc1O | 5% | ? | 18% | -1% | ? | 15µM*
Nc1nc2sc3c(c2cc1C(=O)NCC(=O)O)CCCC3 | nt | nt | 0% | -16% | -3% | 0.95µM*
OC[C@@H](O)[C@@H](O)[C@@H](O)[C@@H](O)c1nc2ccc(Cl)cc2[nH]1 | -3%[7.66 µM] | -8%[9.22 µM] | nt | nt | nt | nt
CCCc1cc2c(=O)c(-c3nc4ccccc4s3)c(COCC(=O)O)oc2cc1O | -2% | 51% | 2% | ? | 6% | 9.5µM*
Cc1cccc(NC(=O)c2cnc3n(c2=O)CCS3)c1 | -5% | 11µM* | 3.5µM* | 3.5µM* | ? | 12µM*
COCCn1c(C)cc(/C=C2\NC(=S)N(C)C2=O)c1C | 4% | 11µM* | 14% | 0% | ? | ?
Cc1csc(NC(=O)CSc2nnc(-c3ccncc3)o2)n1 | -1% | 3.2µM* | 25% | ? | 5% | -2%
COc1cc2c(C(=O)N3CCN(c4cccc(C)c4)C(C)C3)cn(CC(C)C)c(=O)c2cc1OC (stereo not drawn) | nt | -13% | nt | nt | nt | 3%
CCCSc1ncc(Cl)c(C(=O)Nc2c(C(=O)c3ccc(C)cc3)oc3ccccc23)n1 | nt | 9% | nt | nt | nt | 1%
CCOC(=O)C(=CNc1nc(-c2ccc3ccccc3c2)cs1)C(=O)OCC | nt | nt | 7% | 17% | -1% | -14%
O=C(NC1=NCCS1)c1cc(Cl)ccc1Cl | nt | nt | -5% | 3% | -1% | -8%
Cc1cc(C)c(C(=O)COC(=O)Cn2c(C)csc2=O)cc1C | nt | nt | 6% | -1% | 11% | 17µM*
O=[N+]([O-])c1ccccc1N/N=C\c1ccccc1Cl | ? | 7.9µM* | ? | 2.8µM* | ? | 0.67µM*
COc1cc(NC(=O)C(C)C)ccc1NC(=O)c1ccco1 | -1% | 11µM* | 4µM* | 1.1µM* | 7.9µM* | 19µM*
CCc1ccc(C(=O)NC(=S)Nc2ccc3c(c2)OCCO3)cc1 | 3% | 11µM* | 2.8µM* | 4µM* | ? | 6µM*
O=c1c2oc3ccccc3c2n(Cc2ccc(Cl)cc2)c(=O)n1Cc1ccco1 | nt | nt | nt | nt | nt | -4%
COc1cccc(NC(=O)N(Cc2c[nH]c3ccccc23)C2CCCCCC2)c1 | nt | -13% | nt | nt | nt | -2%
C=CCn1c(COc2ccc(OC)cc2)nc2ccccc21 | nt | nt | ? | ? | ? | 17µM*
CCCc1c(C)c2ccc(OCC(C)=O)cc2oc1=O | -7% | 23% | ? | ? | ? | ?
CCOc1cccc(C=Nc2cc(C)cc(C)c2O)c1O | -3% | 14% | 3% | 9% | 3% | 27µM*
